This is an account of results in paper PMC7862700, “An all-to-all approach to the identification of sequence-specific readers for epigenetic DNA modifications on cytosine”.

Assay in all cases: DAPPL (digital affinity profiling via proximity ligation, sequencing); 10 mM Tris-HCl pH 7.5, 50 mM NaCl, 1 mM DTT, 4% glycerol, room temperature, 30 min; GST-TFs on glutathione beads, 16-mer random dsDNA library, 0.1% formaldehyde crosslink after washing; high values mean tight binding
In one experiment the target is T1, FLI1 (Homo sapiens, UniProt Q01543 1-452).
T1 sequence: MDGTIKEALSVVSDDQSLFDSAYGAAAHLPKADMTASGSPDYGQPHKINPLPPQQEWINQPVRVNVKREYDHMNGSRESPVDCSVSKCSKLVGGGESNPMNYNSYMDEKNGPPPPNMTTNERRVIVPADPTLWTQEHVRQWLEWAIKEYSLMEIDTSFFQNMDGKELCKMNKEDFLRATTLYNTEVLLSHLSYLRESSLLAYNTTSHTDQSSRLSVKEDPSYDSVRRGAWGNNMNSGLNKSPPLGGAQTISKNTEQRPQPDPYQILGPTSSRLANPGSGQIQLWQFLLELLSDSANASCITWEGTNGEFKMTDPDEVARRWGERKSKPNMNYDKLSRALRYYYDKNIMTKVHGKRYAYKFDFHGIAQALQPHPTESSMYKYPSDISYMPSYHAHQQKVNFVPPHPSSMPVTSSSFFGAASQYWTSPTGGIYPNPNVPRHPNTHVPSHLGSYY
The settings on record: protein: recombinant; tags: N-terminal GST; dsDNA, one strand shown. Summed up: (§1)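 Binding signal is each hexamer's read frequency for a factor divided by its frequency in the tag-only sample. The factors were GST-fused human transcription factors from yeast, captured on glutathione beads, DNA-barcoded and pooled with that sample. Pools were incubated with 200 nmole of a random double-stranded 16-mer DNA library in Tris/NaCl/DTT/glycerol buffer at room temperature for 30 min, then washed, crosslinked with 0.1% formaldehyde, proximity-ligated with BsaI/T4 ligase (1 h, 37 °C), PCR-amplified and sequenced on an Illumina NextSeq500.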

Another experiment concerns the target T2, ELK1 (Homo sapiens, UniProt P19419 1-428).
T2 sequence: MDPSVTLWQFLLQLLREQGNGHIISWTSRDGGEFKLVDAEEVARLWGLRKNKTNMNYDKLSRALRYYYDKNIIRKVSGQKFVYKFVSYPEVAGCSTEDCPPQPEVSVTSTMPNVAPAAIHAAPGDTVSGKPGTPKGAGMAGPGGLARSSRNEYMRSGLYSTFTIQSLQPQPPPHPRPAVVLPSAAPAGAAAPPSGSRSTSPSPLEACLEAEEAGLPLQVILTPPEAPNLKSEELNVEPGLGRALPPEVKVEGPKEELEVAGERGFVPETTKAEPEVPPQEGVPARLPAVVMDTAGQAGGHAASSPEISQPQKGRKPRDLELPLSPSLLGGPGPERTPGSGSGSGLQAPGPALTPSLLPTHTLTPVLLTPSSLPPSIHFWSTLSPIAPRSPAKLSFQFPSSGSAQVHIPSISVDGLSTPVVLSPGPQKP
As to conditions: protein: recombinant; tags: N-terminal GST; dsDNA, one strand shown. The essentials:
as §1

Another experiment deals with T3, GABPA (Homo sapiens, UniProt Q06546 1-454).
T3 sequence: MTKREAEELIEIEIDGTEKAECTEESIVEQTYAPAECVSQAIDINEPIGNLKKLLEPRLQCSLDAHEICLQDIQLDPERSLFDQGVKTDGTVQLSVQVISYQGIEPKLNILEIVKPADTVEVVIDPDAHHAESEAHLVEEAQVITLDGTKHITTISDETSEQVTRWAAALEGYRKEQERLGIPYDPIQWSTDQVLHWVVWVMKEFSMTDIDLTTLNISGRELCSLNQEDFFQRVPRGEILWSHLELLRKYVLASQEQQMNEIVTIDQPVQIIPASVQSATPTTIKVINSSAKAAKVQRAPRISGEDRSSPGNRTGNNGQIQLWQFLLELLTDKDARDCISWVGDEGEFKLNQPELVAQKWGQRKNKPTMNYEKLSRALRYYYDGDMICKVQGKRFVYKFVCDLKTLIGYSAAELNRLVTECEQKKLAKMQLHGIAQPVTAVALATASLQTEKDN
As to conditions: protein: recombinant; tags: N-terminal GST; dsDNA, one strand shown. Summed up:
as §1

Another experiment has as its target T4, ERG (Homo sapiens, UniProt P11308 1-479).
T4 sequence: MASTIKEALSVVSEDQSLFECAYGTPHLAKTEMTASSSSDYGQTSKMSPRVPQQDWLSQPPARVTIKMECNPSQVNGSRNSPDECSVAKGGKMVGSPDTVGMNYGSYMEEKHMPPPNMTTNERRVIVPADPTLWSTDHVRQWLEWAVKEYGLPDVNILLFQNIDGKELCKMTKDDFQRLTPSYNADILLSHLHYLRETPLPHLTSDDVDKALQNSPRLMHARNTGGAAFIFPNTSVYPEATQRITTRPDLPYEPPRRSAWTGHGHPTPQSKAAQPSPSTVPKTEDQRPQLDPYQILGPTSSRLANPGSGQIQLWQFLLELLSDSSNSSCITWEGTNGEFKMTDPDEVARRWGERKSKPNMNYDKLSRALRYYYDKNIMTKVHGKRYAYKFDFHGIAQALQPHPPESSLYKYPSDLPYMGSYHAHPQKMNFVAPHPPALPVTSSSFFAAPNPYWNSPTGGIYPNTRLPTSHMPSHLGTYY
As to conditions: protein: recombinant; tags: N-terminal GST; dsDNA, one strand shown. The essentials:
as §1

A further experiment deals with ELF1 (Homo sapiens, UniProt P32519 1-619). As to conditions: protein: recombinant; tags: N-terminal GST; dsDNA, one strand shown. The essentials:
as §1

In a further experiment the target is T5, EHF (Homo sapiens, UniProt Q9NZC4 1-300).
T5 sequence: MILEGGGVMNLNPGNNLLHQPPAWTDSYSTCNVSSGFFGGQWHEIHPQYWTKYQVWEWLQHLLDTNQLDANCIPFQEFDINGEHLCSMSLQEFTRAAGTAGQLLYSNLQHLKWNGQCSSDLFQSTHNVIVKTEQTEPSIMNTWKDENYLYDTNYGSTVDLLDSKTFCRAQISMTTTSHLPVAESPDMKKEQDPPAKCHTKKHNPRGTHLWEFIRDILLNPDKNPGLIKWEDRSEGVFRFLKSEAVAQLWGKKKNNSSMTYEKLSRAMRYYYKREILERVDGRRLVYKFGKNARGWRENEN
The settings on record: protein: recombinant; tags: N-terminal GST; dsDNA, one strand shown. Summed up: as §1

The target in the next experiment is SPIB (Homo sapiens, UniProt Q01892 1-262). The settings on record: protein: recombinant; tags: N-terminal GST; dsDNA, one strand shown. Summed up: as §1
The target of a further experiment is T6, ELK3 (Homo sapiens, UniProt P41970 1-407).
T6 sequence: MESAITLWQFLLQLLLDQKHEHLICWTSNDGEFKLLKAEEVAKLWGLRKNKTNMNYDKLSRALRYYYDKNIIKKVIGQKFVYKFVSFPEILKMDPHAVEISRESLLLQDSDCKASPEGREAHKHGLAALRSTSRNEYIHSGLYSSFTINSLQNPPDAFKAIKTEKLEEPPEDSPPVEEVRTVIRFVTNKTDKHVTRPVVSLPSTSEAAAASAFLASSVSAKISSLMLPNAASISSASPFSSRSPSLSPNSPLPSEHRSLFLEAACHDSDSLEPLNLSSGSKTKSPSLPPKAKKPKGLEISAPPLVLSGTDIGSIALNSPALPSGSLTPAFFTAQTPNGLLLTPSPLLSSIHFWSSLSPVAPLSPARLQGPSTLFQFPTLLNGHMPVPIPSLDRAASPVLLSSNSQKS
The settings on record: protein: recombinant; tags: N-terminal GST; dsDNA, one strand shown. Summed up: as §1

The next experiment has as its target T7, FEV (Homo sapiens, UniProt Q99581 1-238).
T7 sequence: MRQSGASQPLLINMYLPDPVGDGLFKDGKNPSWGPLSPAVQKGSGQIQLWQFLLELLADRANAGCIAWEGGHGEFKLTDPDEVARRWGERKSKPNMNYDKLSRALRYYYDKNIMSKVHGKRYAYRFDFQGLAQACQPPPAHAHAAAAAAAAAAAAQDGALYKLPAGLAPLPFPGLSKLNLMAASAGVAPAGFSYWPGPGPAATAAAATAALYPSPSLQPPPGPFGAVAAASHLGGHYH
As to conditions: protein: recombinant; tags: N-terminal GST; dsDNA, one strand shown. Summed up: as §1

The next experiment has as its target ETV5 (Homo sapiens, UniProt P41161 1-510). The settings on record: protein: recombinant; tags: N-terminal GST; dsDNA, one strand shown. The essentials: as §1
The target in a further experiment is HSF1 (Homo sapiens, UniProt Q00613 1-529). As to conditions: protein: recombinant; tags: N-terminal GST; chain copies: 3; dsDNA, one strand shown. Summed up:
as §1

A further experiment addresses T8, SPIC (Homo sapiens, UniProt Q8N5J4 1-248).
T8 sequence: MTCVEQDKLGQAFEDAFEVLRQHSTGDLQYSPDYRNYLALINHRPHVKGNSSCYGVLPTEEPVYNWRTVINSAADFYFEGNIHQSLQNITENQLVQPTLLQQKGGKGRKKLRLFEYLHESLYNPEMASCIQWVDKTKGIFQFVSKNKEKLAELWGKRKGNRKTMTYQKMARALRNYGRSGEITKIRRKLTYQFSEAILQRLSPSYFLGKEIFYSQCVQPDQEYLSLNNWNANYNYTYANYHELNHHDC
As to conditions: protein: recombinant; tags: N-terminal GST; dsDNA, one strand shown. The essentials: as §1

A further experiment addresses ELF4 (Homo sapiens, UniProt Q99607 1-663). The settings on record: protein: recombinant; tags: N-terminal GST; dsDNA, one strand shown. The essentials: as §1
For another experiment, the target named is T9, ELK4 (Homo sapiens, UniProt P28324-2 1-405).
T9 sequence: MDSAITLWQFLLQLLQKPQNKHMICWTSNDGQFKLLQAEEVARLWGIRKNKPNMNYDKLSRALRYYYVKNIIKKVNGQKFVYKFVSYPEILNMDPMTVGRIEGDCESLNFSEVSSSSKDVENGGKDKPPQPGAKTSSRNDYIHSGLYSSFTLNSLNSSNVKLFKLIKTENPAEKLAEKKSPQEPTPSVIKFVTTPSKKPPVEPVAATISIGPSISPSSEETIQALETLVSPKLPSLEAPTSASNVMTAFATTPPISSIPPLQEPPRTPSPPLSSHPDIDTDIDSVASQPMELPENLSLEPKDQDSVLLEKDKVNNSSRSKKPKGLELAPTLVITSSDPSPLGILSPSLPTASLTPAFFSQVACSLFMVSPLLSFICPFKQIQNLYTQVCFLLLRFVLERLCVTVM
As to conditions: protein: recombinant; tags: N-terminal GST; dsDNA, one strand shown. Summed up:
as §1

The next experiment deals with T10, ETV2 (Homo sapiens, UniProt O00321 1-342).
T10 sequence: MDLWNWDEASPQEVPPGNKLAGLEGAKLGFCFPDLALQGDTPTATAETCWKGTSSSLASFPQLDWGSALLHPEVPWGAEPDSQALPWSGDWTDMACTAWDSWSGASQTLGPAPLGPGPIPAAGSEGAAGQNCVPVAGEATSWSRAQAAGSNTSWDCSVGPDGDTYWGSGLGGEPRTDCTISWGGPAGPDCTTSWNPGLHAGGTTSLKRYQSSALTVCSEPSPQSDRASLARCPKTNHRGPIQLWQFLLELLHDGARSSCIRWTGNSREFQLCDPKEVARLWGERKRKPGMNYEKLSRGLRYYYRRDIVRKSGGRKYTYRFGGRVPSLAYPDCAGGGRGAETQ
As to conditions: protein: recombinant; tags: N-terminal GST; dsDNA, one strand shown. The essentials: as §1

The target of another experiment is T11, ELF3 (Homo sapiens, UniProt P78545 1-371).
T11 sequence: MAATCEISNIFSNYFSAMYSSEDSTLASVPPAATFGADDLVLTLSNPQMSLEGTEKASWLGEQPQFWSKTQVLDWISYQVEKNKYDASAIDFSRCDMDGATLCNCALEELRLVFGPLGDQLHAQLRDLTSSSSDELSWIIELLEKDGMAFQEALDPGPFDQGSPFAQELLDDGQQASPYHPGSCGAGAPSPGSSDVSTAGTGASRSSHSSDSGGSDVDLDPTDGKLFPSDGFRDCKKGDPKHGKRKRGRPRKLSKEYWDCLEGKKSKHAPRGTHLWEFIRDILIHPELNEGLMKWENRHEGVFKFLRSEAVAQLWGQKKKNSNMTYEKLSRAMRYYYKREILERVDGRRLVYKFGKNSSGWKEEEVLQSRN
The settings on record: protein: recombinant; tags: N-terminal GST; dsDNA, one strand shown. The essentials: as §1

A further experiment addresses ETV1 (Homo sapiens, UniProt P50549 1-477). The settings on record: protein: recombinant; tags: N-terminal GST; dsDNA, one strand shown. Summed up: as §1

Chain of SPIB (Q01892 whole entry): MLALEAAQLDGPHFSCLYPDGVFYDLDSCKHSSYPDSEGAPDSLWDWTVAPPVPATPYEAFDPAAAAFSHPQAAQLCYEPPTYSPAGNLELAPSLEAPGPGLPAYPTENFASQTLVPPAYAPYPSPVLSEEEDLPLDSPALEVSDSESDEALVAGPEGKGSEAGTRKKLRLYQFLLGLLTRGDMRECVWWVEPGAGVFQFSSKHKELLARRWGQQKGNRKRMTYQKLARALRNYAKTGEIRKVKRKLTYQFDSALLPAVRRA
Chain of ELF1 (P32519 whole entry): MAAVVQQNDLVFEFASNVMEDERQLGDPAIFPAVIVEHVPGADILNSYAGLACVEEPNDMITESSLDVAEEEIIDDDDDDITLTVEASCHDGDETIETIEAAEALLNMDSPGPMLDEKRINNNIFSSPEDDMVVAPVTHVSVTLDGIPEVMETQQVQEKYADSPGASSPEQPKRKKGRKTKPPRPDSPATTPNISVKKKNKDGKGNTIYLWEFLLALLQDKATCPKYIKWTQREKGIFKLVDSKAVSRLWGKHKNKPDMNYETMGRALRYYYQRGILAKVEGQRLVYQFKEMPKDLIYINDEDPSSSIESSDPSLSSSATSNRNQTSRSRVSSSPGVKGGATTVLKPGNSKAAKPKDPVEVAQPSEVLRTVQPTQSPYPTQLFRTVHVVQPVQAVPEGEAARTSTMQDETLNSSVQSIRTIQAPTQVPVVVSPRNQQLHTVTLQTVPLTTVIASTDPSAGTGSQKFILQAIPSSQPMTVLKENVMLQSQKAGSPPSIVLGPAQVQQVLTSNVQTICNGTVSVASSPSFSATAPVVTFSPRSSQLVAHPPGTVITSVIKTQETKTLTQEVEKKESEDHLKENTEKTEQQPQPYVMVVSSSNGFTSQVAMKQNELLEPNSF
Chain of ETV5 (P41161 whole entry): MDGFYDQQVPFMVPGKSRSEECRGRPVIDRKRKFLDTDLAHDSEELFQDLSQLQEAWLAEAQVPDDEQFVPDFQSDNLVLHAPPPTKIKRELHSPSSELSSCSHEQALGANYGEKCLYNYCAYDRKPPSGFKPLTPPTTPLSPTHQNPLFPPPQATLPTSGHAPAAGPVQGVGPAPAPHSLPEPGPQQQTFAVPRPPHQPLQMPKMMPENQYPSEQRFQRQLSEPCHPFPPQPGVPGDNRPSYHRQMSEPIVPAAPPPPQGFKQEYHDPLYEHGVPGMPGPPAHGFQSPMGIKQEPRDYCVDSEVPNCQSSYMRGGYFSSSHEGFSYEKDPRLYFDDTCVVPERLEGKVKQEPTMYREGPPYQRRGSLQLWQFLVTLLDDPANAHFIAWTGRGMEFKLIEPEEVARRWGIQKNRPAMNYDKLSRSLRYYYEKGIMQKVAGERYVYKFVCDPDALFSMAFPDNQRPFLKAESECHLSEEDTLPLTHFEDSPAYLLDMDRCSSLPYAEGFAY
Chain of ETV1 (P50549 whole entry): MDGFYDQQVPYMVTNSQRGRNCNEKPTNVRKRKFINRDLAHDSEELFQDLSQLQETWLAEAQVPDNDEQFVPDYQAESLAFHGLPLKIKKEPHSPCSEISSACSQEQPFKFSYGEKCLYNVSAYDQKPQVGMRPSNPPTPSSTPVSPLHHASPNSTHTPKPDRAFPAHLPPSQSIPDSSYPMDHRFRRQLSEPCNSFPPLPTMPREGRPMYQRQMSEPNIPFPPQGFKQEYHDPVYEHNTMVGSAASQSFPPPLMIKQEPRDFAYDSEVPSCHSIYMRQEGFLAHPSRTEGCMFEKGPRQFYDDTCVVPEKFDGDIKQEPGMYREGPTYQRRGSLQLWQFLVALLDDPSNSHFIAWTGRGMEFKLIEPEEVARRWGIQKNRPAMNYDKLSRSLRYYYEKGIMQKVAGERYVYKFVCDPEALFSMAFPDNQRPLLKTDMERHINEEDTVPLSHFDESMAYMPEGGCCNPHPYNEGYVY
Chain of HSF1 (Q00613 whole entry): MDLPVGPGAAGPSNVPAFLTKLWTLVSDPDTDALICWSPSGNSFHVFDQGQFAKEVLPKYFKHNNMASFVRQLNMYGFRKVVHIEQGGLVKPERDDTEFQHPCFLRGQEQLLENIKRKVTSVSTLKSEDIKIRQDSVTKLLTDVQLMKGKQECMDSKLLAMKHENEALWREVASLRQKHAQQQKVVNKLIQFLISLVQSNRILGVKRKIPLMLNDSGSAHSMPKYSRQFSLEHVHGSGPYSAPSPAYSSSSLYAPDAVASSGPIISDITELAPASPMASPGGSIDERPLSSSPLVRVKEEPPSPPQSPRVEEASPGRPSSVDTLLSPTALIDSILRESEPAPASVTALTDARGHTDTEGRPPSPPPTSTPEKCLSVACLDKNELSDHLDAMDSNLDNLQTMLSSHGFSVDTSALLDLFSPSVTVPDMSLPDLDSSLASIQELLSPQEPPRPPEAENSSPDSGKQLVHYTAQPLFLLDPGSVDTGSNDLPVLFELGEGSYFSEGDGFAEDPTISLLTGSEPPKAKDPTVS
Chain of ELF4 (Q99607 whole entry): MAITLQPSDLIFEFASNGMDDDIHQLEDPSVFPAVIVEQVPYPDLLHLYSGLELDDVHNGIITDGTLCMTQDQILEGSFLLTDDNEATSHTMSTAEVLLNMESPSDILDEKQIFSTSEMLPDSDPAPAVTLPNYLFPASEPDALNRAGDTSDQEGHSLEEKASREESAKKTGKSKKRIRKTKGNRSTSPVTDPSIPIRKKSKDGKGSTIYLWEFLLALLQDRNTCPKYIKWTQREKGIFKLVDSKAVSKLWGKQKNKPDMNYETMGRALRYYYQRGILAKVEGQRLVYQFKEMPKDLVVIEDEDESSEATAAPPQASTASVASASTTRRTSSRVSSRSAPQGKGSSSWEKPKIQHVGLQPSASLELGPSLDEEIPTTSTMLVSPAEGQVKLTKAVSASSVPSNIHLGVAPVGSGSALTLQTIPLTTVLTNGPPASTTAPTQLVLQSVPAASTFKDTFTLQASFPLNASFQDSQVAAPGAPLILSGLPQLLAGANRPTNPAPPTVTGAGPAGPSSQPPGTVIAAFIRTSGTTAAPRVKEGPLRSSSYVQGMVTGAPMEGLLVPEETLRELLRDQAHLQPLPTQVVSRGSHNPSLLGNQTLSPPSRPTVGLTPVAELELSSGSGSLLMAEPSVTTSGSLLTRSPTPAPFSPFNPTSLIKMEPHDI

On to GATGGT, for which the binding signal is 1.25 fold enrichment (6-mer frequency, TF over GST control) with FLI1; 1.16 fold enrichment (6-mer frequency, TF over GST control) with ELK1; 1.16 fold enrichment (6-mer frequency, TF over GST control) in the experiment with GABPA; 1.23 fold enrichment (6-mer frequency, TF over GST control) with ERG; 1.14 fold enrichment (6-mer frequency, TF over GST control) in the experiment with ELF1; 1.06 fold enrichment (6-mer frequency, TF over GST control) in the experiment with EHF. Besides, the binding signal is 1.19 fold enrichment (6-mer frequency, TF over GST control) with SPIB; 1.17 fold enrichment (6-mer frequency, TF over GST control) in the experiment with ELK3; 1.07 fold enrichment (6-mer frequency, TF over GST control) in the experiment with FEV; 1.16 fold enrichment (6-mer frequency, TF over GST control) in the experiment with ETV5; 1.02 fold enrichment (6-mer frequency, TF over GST control) with HSF1; 1.19 fold enrichment (6-mer frequency, TF over GST control) with SPIC. In addition, the binding signal is 1.11 fold enrichment (6-mer frequency, TF over GST control) with ELF4; 1.18 fold enrichment (6-mer frequency, TF over GST control) in the experiment with ELK4; 1.37 fold enrichment (6-mer frequency, TF over GST control) in the experiment with ETV2; 1.19 fold enrichment (6-mer frequency, TF over GST control) with ELF3; 1.22 fold enrichment (6-mer frequency, TF over GST control) in the experiment with ETV1.
